The full ranking holds about 2,300 compounds; the median of “plate-normalized OD600 growth (mean of duplicates)” is about 0.29, and the lowest 2% start at about 0.22. The list comes from a sample in which the lowest values are over-represented; it also holds similar structures and randomly drawn compounds.
Test system: Escherichia coli BW25113
Experiment: plate-normalized OD600 growth (mean of duplicates) (OD600 (normalized)); higher = more growth (less inhibition)
Details: 10 µM
Description: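 E. coli BW25113 in LB (100 µl, 96-well, no shaking) was exposed to 10 µM of each compound from a ~30,000-member library and grown at 37°C for 24 h or 15°C for 48 h, in duplicate. Growth was read as OD600 and the duplicate ODs were normalized across screening plates to correct plate-to-plate variation. Hits were >3σ below the mean OD600 at 15°C and <2σ below the mean at 37°C.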

| SMILES | plate-normalized OD600 growth (temperature: 15°C, 48 h) | plate-normalized OD600 growth (temperature: 37°C, 24 h) |
| --- | --- | --- |
| NC1=Nc2nc(Nc3ccccc3)sc2/C(=C/c2ccc(O)cc2)N1 | 0.248 | 0.628 |
| Cc1ccc(NC(=O)Nc2ccc(C)c(NC(=O)Nc3ccc(C)cc3)c2)cc1 | 0.242 | 0.578 |
| N#Cc1cc(I)c(C#N)c(I)c1 | 0.198 | 0.616 |
| CC(=O)N(CC(=O)Nc1ccc(C)cc1)c1ccccc1 | 0.214 | 0.646 |
| O=C1C=C(Cl)CC(c2ccc(C(F)(F)F)cc2)C1 (stereo unspecified) | 0.243 | 0.607 |
| CCOc1ccc(-c2[nH]nc3c2C2(C(=O)Nc4ccc(C)c(Br)c42)C(C#N)=C(N)O3)cc1 (stereo unspecified) | 0.245 | 0.6 |
| CC(C)Nc1nc(Cl)nc(Nc2cccc(C(F)(F)F)c2)n1 | 0.262 | 0.62 |
| CCCc1ccc(OCC(=O)NNC(=S)Nc2ccccc2)cc1 | 0.244 | 0.618 |
| O=C(O)c1ccc(Br)c(NC(=O)C2C3C=CC(C3)C2C(=O)O)c1 (stereo unspecified) | 0.248 | 0.604 |
| Cc1ccc(C2=Nc3ccccc3N=C(C(Cl)Cl)C2)cc1 | 0.25 | 0.629 |
| N=c1c(S(=O)(=O)c2ccccc2)c(N)c(CO)c2sc3ccccc3n12 | 0.236 | 0.601 |
| CCOC(=O)c1c(N)oc2c(-c3ccc(C)c(Cl)c3)c3c(C(=O)OCC)c(N)oc3cc12 | 0.218 | 0.622 |
| CSc1nc2sc(C)c(C)c2c(=O)n1-c1ccccc1 | 0.219 | 0.653 |
| CSc1ccc(/C=C2\N=C(c3ccccc3)N(c3ccc(C(=O)Nc4ccc(Br)cc4)cc3)C2=O)cc1 | 0.257 | 0.649 |
| Cc1cc(O)c(C)c(O)c1/C=N/NC(=O)CNC(=O)c1ccco1 | 0.245 | 0.61 |
| Cc1cc(NC(=NS(=O)(=O)c2ccc(Br)cc2)c2ccccc2)c(Cl)c(C)c1O | 0.214 | 0.634 |
| COc1ccc(S(=O)(=O)N(Cc2ccccc2)c2ccccc2C(=O)N/N=C(\C)c2ccccc2O)cc1 | 0.259 | 0.618 |
| CCOc1ccc(C(C)(C)C(=O)Nc2ccc(C(=O)/C=C/c3ccco3)cc2)cc1 | 0.266 | 0.639 |
| Cc1cccc(C2(c3cccc(C)c3)CC2C(=O)Nc2ccc(C#N)cc2)c1 (stereo unspecified) | 0.232 | 0.597 |
| O=C(CC1CCC1)Nc1cc(Cl)ccc1Cl | 0.256 | 0.619 |
| Cc1onc(-c2ccccc2Cl)c1C(=O)Nc1ccc(S(=O)(=O)Nc2nccs2)cc1 | 0.246 | 0.614 |

| SMILES | plate-normalized OD600 growth (temperature: 15°C, 48 h) | plate-normalized OD600 growth (temperature: 37°C, 24 h) |
| --- | --- | --- |
| CC1(O)N(CCN)C(=O)OC12CCCCC2 (stereo unspecified) | 0.269 | 0.626 |
| O=C(NC(=S)Nc1ccc(Cc2ccncc2)cc1)c1cccc2ccccc12 | 0.259 | 0.614 |
| Cc1ccccc1OCC(=O)Nc1cccc(N2C(=O)c3ccccc3C2=O)c1 | 0.235 | 0.661 |
| CC1=C(C#N)C(c2c(C)[nH]n(-c3ccccc3)c2=O)(C(F)(F)F)C(=O)N1 (stereo unspecified) | 0.26 | 0.62 |
| O=C1c2cccc3c(SCCO)ccc(c23)C(=O)N1CCc1ccccn1 | 0.265 | 0.634 |
| Cc1cc(=O)n2c(-c3ccc(Cl)cc3)csc2n1 | 0.239 | 0.607 |
| O=C1C(Cl)=C(Oc2cc(Cl)c(Cl)cc2Cl)C(=O)c2ccccc21 | 0.211 | 0.613 |
| O=C(NCCSC1CCCCC1)c1ccco1 | 0.221 | 0.633 |
| COc1ccc(NC(=O)/C=C/c2cccc(Oc3ccccc3)c2)cc1 | 0.245 | 0.633 |
| CCOc1ccc(NC(=O)CC2S/C(=N\N=C\c3ccc(C)s3)NC2=O)cc1 (stereo unspecified) | 0.222 | 0.624 |
| O=C1NC(=O)c2cc(-c3ccc([N+](=O)[O-])cc3)ccc21 | 0.241 | 0.631 |
| O=C(NCCSCc1ccco1)c1ccc(Cl)cc1 | 0.25 | 0.605 |
| NC(N)=NS(=O)(=O)c1ccc(NC(=O)C2CCCCC2)cc1 | 0.256 | 0.628 |
| O=c1nc(-c2ccccc2)nc(-c2ccccc2)[nH]1 | 0.26 | 0.617 |
| Cc1cc(/C=N/NC(=O)c2cc3ccccc3o2)c(C)n1-c1ccc(C23CC4CC(CC(C4)C2)C3)cc1 | 0.244 | 0.607 |
| N#C/C(=C\c1ccccc1Cl)c1nc2ccccc2[nH]1 | 0.26 | 0.624 |
| Cc1cc(C)c2nc3s/c(=C\c4ccccc4C(F)(F)F)c(=O)n3c2c1 | 0.249 | 0.593 |
| COc1ccc(Cc2nnc(-c3ccc(-c4cccs4)s3)o2)cc1 | 0.258 | 0.615 |
| c1ccc(-c2cc3c(nn2)CCc2nonc2-3)cc1 | 0.27 | 0.648 |
| CCN1CCN(CCC(=O)Nc2ccccc2)CC1 | 0.228 | 0.624 |
| CC1(C)OC(=O)N(CCCCCCN2C(=O)OC(C)(C)C2(C)O)C1(C)O (stereo unspecified) | 0.197 | 0.652 |

| SMILES | plate-normalized OD600 growth (temperature: 15°C, 48 h) | plate-normalized OD600 growth (temperature: 37°C, 24 h) |
| --- | --- | --- |
| NS(=O)(=O)c1ccc(CCn2c(-c3ccc(S(=O)(=O)N4CCCC4)cc3)csc2=Nc2cccc(C(F)(F)F)c2)cc1 | 0.257 | 0.65 |
| O=C(COc1ccccc1[N+](=O)[O-])Nc1ccccn1 | 0.24 | 0.619 |
| O=C(NCc1csc(-c2cccs2)n1)C1=Cc2ccccc2OC1 | 0.243 | 0.593 |
| O=C(Nc1ccc(S(=O)(=O)Nc2cccc(Cl)c2Cl)cc1)C1COc2ccccc2O1 (stereo unspecified) | 0.262 | 0.62 |
| C/C(CC(=O)Nc1ccc(N(C)C)cc1)=N\NC(=O)COc1ccc(C)cc1 | 0.236 | 0.627 |
| COc1ccccc1N=C(N)SCc1ccccc1 | 0.236 | 0.606 |
| O=S(=O)(c1cc(Br)c(Br)s1)N1CCCCC1 | 0.262 | 0.63 |
| Nc1nc(=Nc2ccccc2)n2c(n1)sc1ccccc12 | 0.243 | 0.61 |
| Clc1ccc2nc(N3CCOCC3)nc(-c3ccccc3)c2c1 | 0.251 | 0.61 |
| O=C(COc1ccc(C(F)(F)F)cc1[N+](=O)[O-])Nc1cccc(C(F)(F)F)c1 | 0.264 | 0.633 |
| O=C(/C=C/c1cccs1)C(C(=O)c1ccccc1)=C1SCCCCS1 | 0.244 | 0.615 |
| Cc1c(Br)sc2ccc(Cl)cc12 | 0.247 | 0.612 |
| Cc1ccc(NC(=O)c2c3c(nc4ccccc24)CCCC3)cc1 | 0.239 | 0.614 |
| CC(=O)C1=C(Nc2ccc(C)cc2)CC(C)(O)C(C(C)=O)C1c1ccc(F)cc1 (stereo unspecified) | 0.208 | 0.598 |
| CCc1c(C)nc2cc(-c3ccc(Cl)cc3)[nH]n2c1=O | 0.214 | 0.632 |
| CC(=O)C1C(=O)CC(C)(O)C(C(C)=O)C1c1ccc(Br)cc1 (stereo unspecified) | 0.25 | 0.616 |
| Cc1nnsc1C(=O)Nc1ccc(CN2CCS(=O)(=O)CC2)cc1 | 0.244 | 0.614 |
| Nc1ccccc1C(=O)Nc1cc(C(=O)O)cc(C(=O)O)c1 | 0.232 | 0.625 |
| CC1COCCN1c1cc(N2CCCCC2C(F)(F)F)[nH]c(=O)c1 (stereo unspecified) | 0.265 | 0.635 |
| COc1cc(Cl)c(Cl)cc1Cl | 0.251 | 0.604 |
| O=C(O)c1cccc(N=Cc2ccc(OCc3ccc(F)cc3)cc2)c1 | 0.225 | 0.684 |
